# Records with an inconclusive call do not appear. Values without a mark were called inactive.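 The calls were made as follows: active = viability at or below 27.92% in each of two runs, the all-compound median minus 4 SD; inconclusive = no clear call, values can overlap the other calls; inactive = the rest.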
# Experiment: growth suppression of PTEN-deleted HCT116, pilot screen, cell-based, HCT116 clonal line, CellTiter-Glo (AID 824);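 also: 0% = 20 µM Hyamine control and 100% = vehicle cell control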
# Conditions: 60 h, at 10 µM, hits give low values
row,SMILES,viability
1,CCCCN=CC1=C(O)C(C(=O)OC)C(C)(C)CC1=O (stereo not given),93.9%
2,Cc1ccc(C)c(C(=O)CC2(O)C(=O)N(C)c3ccccc32)c1 (stereo not given),97.2%
3,CC(=O)C1=C(C)Nc2ncnn2C1c1cccc(OCc2ccccc2)c1 (stereo not given),93.5%
4,Cc1ccc(C(=O)CC2(O)C(=O)N(C)c3ccc(Br)cc32)c(C)c1 (stereo not given),74.7%
5,Fc1cccc(Nc2ncnc3c2cnn3-c2ccccc2)c1,70.2%
6,COc1ccc(NC(=O)NCCN2C(=O)C3C4C=CC(C4)C3C2=O)cc1 (stereo not given),94.5%
7,Cc1ccc(C)c(NC(=O)CSc2nnc(-c3ccccc3)o2)c1,97.2%
8,O=C(NCCCN1CCOCC1)c1cc(-c2ccc(O)cc2)on1,93.7%
9,CCOC(=O)c1ccc(NC(=O)Cn2cc3c(n2)CCC(C)C3)cc1 (stereo not given),106%
10,N#C/C(C(=O)N1CCOCC1)=C1/SC=C(c2ccccc2)N1c1ccccc1,95%
11,COc1ccc(C(=O)c2coc3ccc(O)c(CN4CCCCC4)c23)cc1,53.3%
12,CCn1c(C(=O)N2CCC(C(=O)N3CCN(c4ccccn4)CC3)CC2)cc2sccc21,78.2%
13,CCOC(=O)N1CCN(Cc2nc3c(c(=O)n(C)c(=O)n3C)n2Cc2ccccc2)CC1,98%
14,CN1CCN(C(=O)c2ccc(CS(=O)(=O)c3c(Cl)cccc3Cl)o2)CC1,96%
15,CN(C)CCCN1C(=O)c2oc3ccc(Cl)cc3c(=O)c2C1c1cccnc1 (stereo not given),92.7%
16,O=C(CSc1nnc2ccccn12)c1ccccc1,102%
17,Cc1ccccc1Cn1ccc(NC(=O)c2onc(C)c2Cl)n1,91.2%
18,CN(CCCNC(=O)c1cn(C)c2ccc(S(=O)(=O)N(C)C)cc2c1=O)c1ccccc1,85%
19,NC(=O)CN1C(=O)C(O)(CC(=O)c2ccccc2O)c2ccccc21 (stereo not given),93.9%
20,CC(C)CCN(C)C1CCN(S(=O)(=O)c2ccc(F)cc2)CC1,98.5%

row,SMILES,viability
1,COc1ccc(C(C)N2CC34C=CC(O3)C(C(=O)OCC(C)C)C4C2=O)cc1 (stereo not given),88.5%
2,COc1ccc(Cl)cc1S(=O)(=O)N1CCN(c2ccc(F)cc2)CC1,89.7%
3,Cc1sc2nc(SCC(=O)NCCO)n(C)c(=O)c2c1C,94.6%
4,CC(=O)NCCc1nc2ccccc2[nH]1,97%
5,CCN1C(=O)c2cccc3c(NC(=O)c4ccc(S(=O)(=O)N(C)C)cc4)ccc1c23,75.8%
6,Cc1nc2ccccc2c2oc(C(=O)N3CCN(C(=O)c4ccco4)CC3)cc12,107%
7,c1ccc(Cn2nnc3c(N4CCCCCC4)ncnc32)cc1,33.6%
8,COC(=O)c1cn(C(=O)c2ccc(Br)o2)c2ccccc12,102%
9,CS(=O)(=O)Nc1ccccc1C(=O)O,97.6%
10,Cn1cccc1Cc1nnc(SCC(=O)NCC2CCCO2)n1-c1ccc(F)cc1 (stereo not given),94.7%
11,Cc1ccc(Cn2c(=O)c3ccccc3n3c(CCC(=O)O)nnc23)cc1,98.7%
12,COc1ccc(OCCSc2nc3ccccc3n2CC(=O)O)cc1,94.8%
13,CCCCSc1nc2c(cnn2-c2ccc(F)cc2)c(=O)[nH]1,93.7%
14,CCOc1ccc(NC(=O)C(C)Sc2nnc(C)n2C)cc1 (stereo not given),93.9%
15,CCOc1ccc2[nH]c(C)cc(=O)c2c1,88.4%
16,Cc1nc2ccccc2c2oc(C(=O)N3CCC(N4CCCCC4)CC3)cc12,79.6%
17,O=C(O)c1ccc2c(c1)C(=O)N(c1ccc(Cl)cn1)C2=O,96.2%
18,COc1cccc(-c2nc(CS(=O)(=O)CC(=O)NCc3ccc(Cl)cc3)c(C)o2)c1,89.3%
19,COc1ccc(C(NC(=O)c2ccco2)c2ccc(OC)c(OC)c2)cc1 (stereo not given),96.4%
20,CCOC(=O)N1CCC(NC(=O)CN2C(=O)CCSc3ccccc32)CC1,101%

# Reference: PubChem BioAssay
